# Assay results: PubChem BioAssay AID1347076 (National Center for Advancing Translational Sciences (NCATS), 2019)
# Hit rate of the full screen: of about 400,000 compounds, about 13,000 (3.2%) were called active. Where a call stands in place of a potency, no number is given. Roughly 18% stayed inconclusive and do not appear here. Calls come from the whole dose curve; as a rule, active = well fitted cell-killing curve with a large enough effect; inconclusive = small, poorly fitted or top-dose-only effect, or effect the other way; inactive = flat fitted curve, though single readings scatter. Many of the other results were omitted from the sample, so actives are more common in it than they were.
# Test: qHTS assay for MDR1-selective chemotherapeutics: Primary screen using the drug-selected MDR subline cells KB-V1; note: nearly all actives have a fitted effect of over 60% in size
# Settings: KB-V1 MDR cells viability, CellTiter-Glo, 72 h; series mostly up to 46.1 µM
# Outline: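 Drug-selected KB-V1 cells, grown in DMEM lacking phenol red with 10% FBS, receive compound titrations; after three days at 37 degrees C, surviving cell ATP is quantified by CellTiter-Glo luminescence and responses normalized and curve-fitted.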
# Potency is the fitted concentration of half-maximal effect.
row,SMILES,Potency
1,Cc1cccc(N=C2NC(=O)/C(=C/c3cn(C)c4ccccc34)S2)c1,14.6 µM (active)
2,O=C(O)C1=C(C(=O)O)C2CCC1C2,inactive
3,C=Cc1ccc(C(=O)N2CCCC(CCC(=O)N3CCN(c4ccccn4)CC3)C2)cc1 (configuration not stated),inactive
4,Cc1cc2oc(=O)cc(CN(C)Cc3ccccc3)c2cc1Cl,inactive
5,Brc1ccc2nc(-c3ccccc3)c(Cc3ccccc3)n2c1,inactive
6,COc1ccccc1NC(=O)C1=C(C)Nc2nc3ccccc3n2C1c1cccs1 (configuration not stated),5.8 µM (active)
7,COCCNC(=O)C1C(=O)Nc2ccccc2C(=O)N1c1ccc2c(c1)OCCO2 (configuration not stated),inactive
8,O=C(NNC(=O)c1cc2c(s1)CCCC2)c1ccccc1,inactive
9,CCOC(=O)c1c(NC(=O)CSc2cn(CCNC(=O)c3cccc(C(F)(F)F)c3)c3ccccc23)sc2c1CCC2,inactive
10,O=C(OCc1ccc(Br)cc1)c1cccc(-c2nnc(-c3ccccc3)o2)c1,9.2 µM (active)
11,COc1cc(N=Cc2c(O)[nH]c3ccccc23)cc(OC)c1OC,4.11 µM (active)
12,O=S(=O)(NCc1ccco1)c1cnc(Cl)c(Cl)c1,inactive
13,C[C@H]1CN([C@@H](C)CO)C(=O)CCCn2cc(nn2)CO[C@@H]1CN(C)S(=O)(=O)c1ccccc1C#N,inactive
14,Cc1ccccc1CSCCNC(=O)c1ccc(N(C)S(=O)(=O)c2ccccc2)cc1,13 µM (active)
15,CC1=C(C(=O)N2CCOCC2)CC(CC(=O)NCC2CCCCC2)C(=O)N1Cc1ccc(F)cc1 (configuration not stated),inactive
16,CCCNC(=O)C1(C)CCN(Cc2csc(-c3ccc(Cl)cc3)n2)C1 (configuration not stated),inactive
17,Cn1cccc1Cc1nnc(SCC(=O)NCCc2ccccc2)n1-c1ccc(F)cc1,inactive
18,CN1OC[C@@H]2CN(C(=O)c3ccc(-c4ccccc4)cc3)[C@H](c3ccc(-c4cccc(F)c4)cc3)C[C@@H]21,inactive
19,CCn1c(CNc2ccc(OC)cc2)nnc1SCC(=O)c1ccc(OC)cc1,inactive
20,COCC(C)n1c(SCc2ccc(C(=O)OC)o2)nc2ccccc2c1=O (configuration not stated),inactive
21,COc1ccc(C(=O)c2oc3ccc(Br)cc3c2NC(C)=O)cc1,inactive

row,SMILES,Potency
1,O=C(NNC(=O)C1CCN(c2ncccn2)CC1)c1ccccc1,inactive
2,CCc1ccc(CNC(=O)C2CCCN(c3nc4ccccc4o3)C2)cc1 (configuration not stated),14.6 µM (active)
3,CCCN(CCC)CCNC(=O)c1cc2c(C)nc3ccccc3c2o1,14.1 µM (active)
4,COc1ccc(CCNC(=O)CCCCn2c(=O)c3ccccc3n(Cc3ccccc3)c2=O)cc1OC,inactive
5,CCN(CC)CCNC(=O)c1ccc(NC(=O)c2cc(-c3ccncc3)nc3ccccc23)cc1,inactive
6,CCOC(=O)c1ccc(-c2ccc(C(=O)Nc3cccnc3)o2)cc1,inactive
7,O=C(OC1CC2CC1[C@H]1CCCCN1C2=O)N1CCOCC1 (some centres not stated),inactive
8,CCC(Oc1ccccc1)C(=O)OCC(=O)Nc1c(C)nn(-c2ccccc2)c1C (configuration not stated),inactive
9,Cc1ccc(C)c(NC(=O)CSc2nc3c(oc4ccccc43)c(=O)n2-c2ccccc2)c1,7.31 µM (active)
10,Cc1csc[n+]1CCC1CCCCC1,inactive
11,COc1ccc(C(=O)N(C)Cc2ccc(OC)c(OC)c2OC)cc1S(=O)(=O)N1CCOCC1,inactive
12,Cc1ccc(-c2noc(CSc3nnc(-c4ccncc4)n3-c3ccc(F)cc3)n2)cc1,8.2 µM (active)
13,O=C(Cc1ccc([N+](=O)[O-])cc1)Nc1ccc(C(=O)N2CCOCC2)cc1,inactive
14,CC1CCCC(C)N1C(=O)COC(=O)c1ccccc1C(=O)c1ccccc1 (configuration not stated),inactive
15,Cn1nnnc1SCC(=O)Nc1cccc(S(=O)(=O)N2CCCCC2)c1,20.6 µM (active)
16,O=C(NCc1ccccc1Cl)C1=Cc2cc(Br)ccc2OC1,inactive
17,CSc1ncccc1C(=O)N1CCCC(CCC(=O)NCc2ccccc2F)C1 (configuration not stated),inactive
18,CC(C)c1ccc(NC(=O)c2ccc(Cn3nc(N4CCN(c5ccccc5)CC4)ccc3=O)o2)cc1,inactive
19,Cc1nnc(NC(=O)C(c2ccccc2)c2ccccc2)s1,inactive
20,CCc1nc2cccnc2n1-c1ccc(CC(=O)Nc2c(C)cccc2C)cc1,inactive
21,CC(=O)Nc1c(-c2ccc(C)cc2)nc2ccc(Cl)cn12,inactive

row,SMILES,Potency
1,CCOc1ccc2nc(N3CCCN(C(=O)Nc4ccccc4C)CC3)c(C#N)cc2c1,18.4 µM (active)
2,CCOc1ccc(S(=O)(=O)N2CCCC(C(=O)N3CCC(C(N)=O)CC3)C2)cc1Cl (configuration not stated),inactive
3,Cc1ccccc1S(=O)(=O)NC(=O)C1(C)CCN1C(=O)C1(c2ccccc2)CCCC1 (configuration not stated),inactive
4,O=C(CNS(=O)(=O)c1ccccc1)N1CCN(C(=O)c2ccco2)CC1,inactive
5,COc1ccc(S(=O)(=O)N2CCC(C(=O)N3CCOCC3)CC2)cc1OC,inactive
6,CCOc1ccccc1Nc1nnc(SCC(=O)NCC2CCCO2)s1 (configuration not stated),inactive
7,COc1ccc(C2CC(c3cccc(OC)c3)=NN2c2ccc(S(N)(=O)=O)cc2)cc1 (configuration not stated),inactive
8,CN=c1scc(-c2cc(OC)ccc2OC)n1/N=C/c1c(C)[nH]c2ccccc12,inactive
9,CCc1nc2ccc(C(=O)NCCNC(C)=O)cn2c1N(CC)Cc1cccc(Br)c1,inactive
10,O[C@H]1CN(Cc2cccs2)[C@@H](c2ccc(Cl)cc2)C[C@@H]1n1cc(C2CC2)nn1,inactive
11,O=C(COc1ccccc1C(=O)Nc1ccccc1)Nc1cccc(F)c1,inactive
12,COc1cc(Cn2c3ccc(NC(=O)CC(C)c4ccccc4)cc3c(=O)n2C)ccc1F (configuration not stated),inactive
13,Cc1nn(CC(=O)Nc2ccc(N(C)C)cc2)c(C)c1[N+](=O)[O-],inactive
14,O=C(CCl)NNc1nc(-c2ccccc2)c2cc(Cl)ccc2n1,inactive
15,COc1ccc(-c2cc(NCc3ccc(F)cc3)n3cnnc3n2)cc1,inactive
16,CC(=O)N1Cc2cc(C(=O)NCc3cccc(F)c3)nc(-c3cccc(C4=CCCCC4)c3)c2[C@H]1CCO,inactive
17,COc1ccc(CCNC(=O)COC(=O)/C=C/c2cccs2)cc1OC,inactive
18,CCCNC(=O)C1(C)CCN(C(=O)c2cc(F)ccc2C)C1 (configuration not stated),inactive
19,COc1ccc(/C=C/C(=O)Nc2ccc3c(c2)OCCO3)cc1OC,20.6 µM (active)
20,CC(=O)N1CCCc2cc(S(=O)(=O)N3CCCC(C(=O)NCc4ccc(Cl)cc4)C3)ccc21 (configuration not stated),inactive
